Source: PubChem
Nrf2 block = Nrf2 qHTS screen for inhibitors; A549 ARE-Fluc reporter, luciferase luminescence, 18-24 h; 360,000 compounds, 2.1% hits; Potency, µM (titrated, usually from 46 µM), without a hit: top-dose activity change, negative = inhibition, hits mostly inhibitors; also: % is scaled to controls: 0 for no effect and ±100 for the full control effect; nearly all actives have a fitted effect of over 60% in size
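Cells were seeded and rested 2 h, then exposed to compounds for 18-24 h. CellTiter-Fluor was read first as a viability measure. BugLite was added 15 min before the final luminescent read of ARE-luciferase activity in A549 cells.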
ELG1 DNA repair = qHTS screen for small molecules that inhibit ELG1-dependent DNA repair in human embryonic kidney (HEK293T) cells expressing luciferase-tagged ELG1 | 330,000 compounds, 2.3% hits | HEK293T ELG1-luciferase reporter, luminescence, 16 h; DNA damage induced by 5-fluorouridine | Potency, µM (top dose mostly 46.1 µM), without a hit: at the top dose activity change, negative = inhibition, usual class: inhibitors; also: % is scaled to controls: 0 for no effect and ±100 for the full control effect; nearly all actives have a fitted effect of over 55% in size
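Step one: seed 2,000 cells per well. Step two: pin-transfer compound or DMSO alongside 5-fluorouridine. Step three: incubate 16 hr, 37 °C, 5% CO2. Step four: add ONE-Glo, wait 30 min, read luminescence.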
Nrf2 activator = qHTS of Nrf2 Activators; AREc32 ARE-luciferase reporter (MCF7-derived line), luminescence, 24 h; Potency, µM (titrated, usually from 46.1 µM), without a hit: top-dose activation, actives largely listed as activators; 410,000 compounds, 0.31% hits; also: % of control where 0% means no effect; nearly all actives have a fitted effect of over 65% in size
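Reporter line AREc32 (ARE-Fluc), seeded overnight in OPTI-MEM with 5% FBS; compound pin-transferred, 24 hr at 37 deg C, 5% CO2; luminescent read-out.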
A549 viability = Nrf2 qHTS screen for inhibitors: counterscreen for cytotoxicity; A549 ARE-Fluc cells, CellTiter-Fluor viability, 18-24 h; Potency, µM (doses to about 46 µM), for the others: at the highest dose activity change, negative = cytotoxicity, usual class: inhibitors; 390,000 compounds, 0.16% hits; also: % is scaled to controls: 0 for no effect and ±100 for the full control effect
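A549 ARE_Fluc cells in 5% FBS OPTI-MEM were exposed to compounds in concentration-response for 18-24 h at 37 deg C. Viability was read by CellTiter-Fluor fluorescence (Ex 405/Em 525) after 30 min, before the luciferase read.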
* hit, by the source's call; ? = inconclusive; . = not tested or not shown. Rows were chosen to be rich in hits. Some 3.7% of all compounds tested hit in one or more screens of this group. Calls follow the shape of the dose curve; as a rule, active = well fitted curve in the direction sought with a large enough effect; inconclusive = small, poorly fitted or top-dose-only effect, or another doubt; inactive = no such curve, though single readings can be large; an effect the other way counts as inactive or inconclusive. Potency is read from the fitted curve at half-maximal effect.

SMILES	Nrf2 block	ELG1 DNA repair	Nrf2 activator	A549 viability
O=C(c1ccc(Oc2ccc([N+](=O)[O-])cc2Cl)cc1)N1CCCC1	?	?	5%	11%
COc1ccccc1NS(=O)(=O)c1ccc2oc(SCC(C)=O)nc2c1	?	-20%	3%	-5%
O=S(=O)(c1ccc(-c2csc(=Nc3ccc(F)cc3)n2CCCCCCO)cc1)N1CCCC1	23µM*	.	-3%	?
CN1CCCN=C1/C=C/c1cccs1	3%	8%	0%	2%
COc1ccc2c(c1)C(=O)C1(CC2)OC1c1cccnc1 (stereo not given)	.	.	13%	.
CNC(=O)/C(C#N)=C/c1c(N(Cc2ccccc2)Cc2ccccc2)nc2c(C)cccn2c1=O	26µM*	23µM*	4%	?
O=C(COc1ccccc1)N=C1SC2CS(=O)(=O)CC2N1c1ccc(F)cc1 (stereo not given)	-21%	5%	-1%	1%
CCN(CCCCN1C(=O)c2ccccc2C1=O)c1ccc2c(c1)C(=O)N(C)C2=O	?	16µM*	0%	?
CCOC(=O)C1=C(CN(C)Cc2ccccc2)NC(=O)NC1c1ccc(OC)cc1 (stereo not given)	0%	.	0%	-13%
COc1ccccc1-c1c(C)nn2c(N3CCCCCC3)cc(C)nc12	26µM*	23µM*	-1%	?
CCn1cc(C(=O)NC2CCCCCC2)c2cc(OC)c(OC)cc2c1=O	-6%	13µM*	0%	-12%
COc1ccc(-c2nc(C#N)c(N3CCc4ccccc4C3)o2)cc1OC	21µM*	?	2%	-5%
COc1ccc(-c2cc(C3CCN(c4ccc(C(C)=O)cc4[N+](=O)[O-])CC3)[nH]n2)cc1	16µM*	?	-1%	?
CCC(=O)N1c2ccc(S(=O)(=O)CCC(=O)N3CCN(c4ccc(F)cc4)CC3)cc2CC1C (stereo not given)	?	.	4%	1%
CSc1ccc(-c2nc3cnccn3c2Nc2ccc3c(c2)OCO3)cc1	-27%	14%	5%	12%
O=C(CSc1nnc(CCc2ccccc2)n1-c1ccc(Cl)cc1)c1ccccc1	23µM*	-15%	4%	?
CCO[C@H]1OC(C(=O)N2CCN(Cc3ccccc3)CC2)=C[C@@H](c2ccccc2)[C@@H]1CCCO	14%	-6%	0%	-2%
N/C(=N\OC(=O)/C=C/c1ccccc1Cl)c1ccncc1	?	?	?	1%
CCCSCCCNC(=O)c1ccc2c(c1)nc1n2CCCCC1	.	.	0%	1%
CC(C)(C)OC(=O)NCc1ccc(CNC(=O)c2[nH]cnc2C(=O)N[C@@H](Cc2ccccc2)C(=O)OC(C)(C)C)cc1	23µM*	?	5%	-15%
COc1cccc(NC(=O)CCCNC(=O)Cn2cnc3sc(C)c(C)c3c2=O)c1	2%	?	2%	10%
O=C(NCc1nnc(-c2cc3ccccc3[nH]2)o1)c1ccccc1	8%	.	.	-2%
CCCN1CCC(NC(=O)Nc2cc(Cl)ccc2OC)CC1	0%	14%	0%	-7%
COc1ccc(OC)c(S(=O)(=O)N2CCN(C(=O)c3cc(C4CC4)nn3-c3ccccc3)CC2)c1	26µM*	-13%	0%	-9%
NC(=O)CC(NC(=O)c1ccccc1)c1ccc(N2CCN(c3ccc(F)cc3)CC2)c([N+](=O)[O-])c1 (stereo not given)	21µM*	?	0%	-19%
SMILES	Nrf2 block	ELG1 DNA repair	Nrf2 activator	A549 viability
CC1CCC(C(C)C)C(OC(=O)Cn2c(-c3ccc(Br)cc3)[n+](C)c3ccccc32)C1 (stereo not given)	21µM*	13µM*	-3%	?
Cc1ccc2sc(N(Cc3cccnc3)C(=O)CCS(=O)(=O)c3ccccc3)nc2c1C	.	.	5%	13%
CC(=O)OC1(C(C)=O)CCC2C3CC(C(F)(F)F)C4=CC(=O)CCC4(C)C3CCC21C (stereo not given)	-14%	.	7.1µM*	-6%
CC(C)(C)OC(=O)NCCCCCNC(=O)c1[nH]cnc1C(=O)NC1CCN(C(=O)OC(C)(C)C)CC1	21µM*	?	5%	-12%
CC(=O)NNC(=S)NC(=O)C(c1ccccc1)c1ccccc1	16µM*	-20%	0%	?
Cc1cc(C)n(-c2cc(N3CCN(C(=O)c4ccc(C(C)(C)C)cc4)CC3)ccc2[N+](=O)[O-])n1	?	?	0%	?
O=C(Cn1cc[n+](Cc2ccccc2)c1)c1ccc([N+](=O)[O-])cc1	-7%	15µM*	-1%	3%
C=CCN1C(=O)c2ccccc2NC1c1ccc(Br)s1 (stereo not given)	9%	-8%	0%	-17%
CC(=O)Oc1ccc(N(C(C)=O)S(=O)(=O)c2ccc3ccccc3c2)cc1	-16%	21µM*	-1%	7%
Cc1ccc(S(=O)(=O)Cc2ccc(C(=O)N3CCN(c4cccc(C)c4C)CC3)o2)cc1	?	?	-3%	?
COc1ccc(CN(C)Cc2nc3scc(-c4ccccc4)c3c(=O)[nH]2)cc1OC	5%	16µM*	3%	-3%
COc1cc(C(=O)Nc2ccccc2N2CCCCC2)cc(OC)c1OC	?	21µM*	4%	2%
Cc1nccc(-c2ccc(-n3cnc4ccccc43)cc2)n1	0%	10µM*	0%	0%
Cc1ccc(OC(C)C(=O)N/N=C/c2ccccn2)cc1 (stereo not given)	-20%	-15%	1%	0%
O=C(CCc1ccccc1)NC(NC(=S)Nc1ccc(Cl)cc1)C(Cl)(Cl)Cl (stereo not given)	15µM*	0%	5%	?
C=CCN(c1ccccc1OC)S(=O)(=O)c1cccc(C(=O)OCC(=O)c2c[nH]c3ccccc23)c1	2%	23µM*	2%	-6%
O=C(N/N=C/c1ccc2c(c1)OCO2)c1ccc(COc2cccc3cccnc23)cc1	-8%	18µM*	6%	-1%
CC(=O)Nc1ccc(Nc2nnc(-c3ccc(C)c(S(=O)(=O)NCC4CCCO4)c3)c3ccccc23)cc1 (stereo not given)	-6%	21µM*	0%	1%
CCC(C)(C)NC(=O)C(c1ccc(OC)cc1)N(C(=O)CCC(=O)Nc1cc(C)on1)c1cccc(F)c1 (stereo not given)	5.8µM*	0%	0%	?
COc1ccc(-c2nc(-c3ccccc3)c(-c3ccc(O)cc3)[nH]2)cc1	?	.	-3%	-9%
Cc1nn(CC(=O)NCc2cccc(F)c2)c(=O)c2c(C)n(-c3ccc(Cl)cc3)nc12	.	.	0%	-3%
COc1cc(/C=N/NC(=O)c2nnn(-c3nonc3N)c2C(C)C)ccc1OCc1ccc(F)cc1	16µM*	?	0%	?
